In experiment [1] the test system is Zika virus NS2B-NS3 protease (linked construct). Briefly: Primary screen NINDS Rhodamine qHTS for Zika virus inhibitors (AID 1347160). Further: nearly all actives have a fitted effect of over 55% in size. In a few lines:
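Percent inhibition, normalized to uninhibited and enzyme-free controls, is fitted to a 4-parameter Hill equation. Fluorescence change comes from a 15-min cleavage of 1.5 microM bis-peptide Rhodamine110 substrate by 25 nM linked NS2B-NS3 at room temperature.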
(qHTS replaces the single test concentration by a dilution series.)

Experiment [2] has as its target Calcium and integrin-binding protein 1 (Homo sapiens) (UniProt Q99828). Briefly: Primary qHTS for Identification of Calcium Integrin Binding Protein 1 (CIB1) Competitor (AID 1508620).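 Further: GST tagged CIB1 binding a fluorescein labelled alphaIIb integrin peptide tracer; top concentration of the series differs between compounds; on the % scale 0 is the no-effect control and ±100 the full control effect.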 In a few lines:
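CIB1-GST (1 uM final) and compound incubated 15 min at room temperature before adding FITC-alphaIIb peptide tracer (100 nM final). Competition for binding read by fluorescence polarization (ex 480, em 540) after another 15 min at room temperature.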

A short description of experiment [3]: Primary qHTS for inhibitors of nuclear receptor binding SET domain protein 2 (NSD2) in an isogenic RCH-ACV NSD2 p.E1099K mutant (9B) (AID 1645876). Further: nearly all actives have a fitted effect of over 70% in size. Further: potency means the concentration at half of the fitted maximal effect.
In experiment [4] the target is Glutathione peroxidase 1 (Homo sapiens) (UniProt P07203). The experiment is described as follows: Primary qHTS Assay for Inhibitors of Recombinant Selenoprotein Glutathione Peroxidase 1 (GPX1) (AID 1845191). Further: nearly all actives have a fitted effect of over 65% in size. In a few lines:
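10 nM GPX1 + cpd, 30 min RT; start w/ 1 mM GSH, 0.5 mM cumene hydroperoxide, 0.5 mM NADPH, 100 nM GR, 0.01% BSA; buffer 50 mM Tris-HCl pH 7.5, 2 mM EDTA, 150 mM NaCl; Fl 340/450, 0 & 15 min.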

For experiment [5], the target named is Phospholipid hydroperoxide glutathione peroxidase GPX4 (Homo sapiens) (UniProt P36969). The experiment is described as follows: Primary qHTS Assay for Inhibitors of Recombinant Selenoprotein Glutathione Peroxidase 4 (GPX4) (AID 1845192). Further: on the % scale 0 is the no-effect control and ±100 the full control effect; nearly all actives have a fitted effect of over 65% in size. In a few lines:
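NADPH consumption, followed by fluorescence at 340/450 nm between 0 and 15 min, reports GPX4 activity via coupled glutathione reductase (100 nM). Enzyme 200 nM was pre-exposed to compound 30 min; 0.5 mM cumene hydroperoxide and 1 mM GSH served as substrates.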

Experiment [6] deals with Luciferin 4-monooxygenase (Photinus pyralis) (UniProt P08659). Briefly: Primary firefly luciferase (FLuc) qHTS assay for identification of artifact compounds. (AID 1845220). Further: nearly all actives have a fitted effect of over 60% in size. To be noted: outcome: dose series up to 54.1 µM unless noted. The procedure, abridged: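 Compounds sat 15 min at room temperature with 10 uM luciferin and 10 uM ATP (pH 7.6 Tris acetate). Firefly luciferase (10 nM final) was then added, and luminescence was read 5 min later. Data normalized to no-enzyme and DMSO controls were Hill-fitted.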

The test system of experiment [7] is Nanoluciferase (engineered Oplophorus gracilirostris luciferase). The experiment is described as follows: Primary Nanoluciferase (NLuc) qHTS assay for identification of artifact compounds. (AID 1845222).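 Further: 0% = DMSO and -100% = no enzyme.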 The procedure, abridged:
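Luminescence from secreted NLuc (filtered, 1:55-diluted S16 cell medium) read 5 min after Nano-Glo substrate; compounds preincubated 15 min, RT. Hill fits of inhibition normalized to DMSO and no-enzyme.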

A further experiment deals with CRL-7250. Briefly: Cytotoxic Profiling of Annotated Libraries Using Quantitative High-Throughput Screening (AID 1296008). Further: nearly all actives have a fitted effect of over 60% in size. Further: potency means the concentration at half of the fitted maximal effect. On max response: on the % scale 0 is the no-effect control and ±100 the full control effect. To be noted: Five cell lines viability, CellTiter-Glo ATP luminescence, 48-72 h; max response: hits give low values. The procedure, abridged:
(§1)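 Cytotoxicity was measured as CellTiter-Glo ATP luminescence, read after 10 min at room temperature. Compound treatment of the cells lasted 48 or 72 hr at 37 degrees Celsius in a qHTS format.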
(In ATP-based viability assays light output follows the ATP content of the culture.)

The subject of a further experiment is HEK293. The experiment is described as above. To be noted: Five cell lines viability, CellTiter-Glo ATP luminescence, 48-72 h; max response: hits give low values. In a few lines: as §1
Another experiment concerns HaCat. The description is as above. To be noted: Five cell lines viability, CellTiter-Glo ATP luminescence, 48-72 h; max response: hits give low values. The procedure, abridged:
as §1

Another experiment has as its system C33A. Briefly: Primary qHTS to identify gynecologic anti-cancer compounds using libraries of approved drugs and bioactive compounds (AID 1345084). Further: nearly all actives have a fitted effect of over 55% in size. Further: potency means the concentration at half of the fitted maximal effect. To be noted: Gynecologic cancer cell panel viability, ATPlite luminescence, 48 h; series mostly up to 57.5 µM. In a few lines: (§2)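 Cell viability after 48 h drug treatment, ATPlite luminescence readout; five doses.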

A further experiment has as its system CASKI. The description is as above. To be noted: Gynecologic cancer cell panel viability, ATPlite luminescence, 48 h; series mostly up to 57.5 µM. The procedure, abridged: as §2
Another experiment concerns JEG-3. Described as above. To be noted: Gynecologic cancer cell panel viability, ATPlite luminescence, 48 h; series mostly up to 57.5 µM. The procedure, abridged:
as §2

The test system of another experiment is NIH3T3. The experiment is described as follows: Cytotoxic Profiling of Annotated Libraries Using Quantitative High-Throughput Screening (AID 1296008). Further: nearly all actives have a fitted effect of over 60% in size. Further: potency means the concentration at half of the fitted maximal effect. On max response: on the % scale 0 is the no-effect control and ±100 the full control effect. To be noted: Five cell lines viability, CellTiter-Glo ATP luminescence, 48-72 h; max response: hits give low values. In a few lines: as §1
A further experiment relates to Es-2. Briefly: Primary qHTS to identify gynecologic anti-cancer compounds using libraries of approved drugs and bioactive compounds (AID 1345084). Further: nearly all actives have a fitted effect of over 55% in size. Further: potency means the concentration at half of the fitted maximal effect. To be noted: Gynecologic cancer cell panel viability, ATPlite luminescence, 48 h; series mostly up to 57.5 µM. The procedure, abridged:
as §2

The subject of the next experiment is Hek293T. Described as above. To be noted: Gynecologic cancer cell panel viability, ATPlite luminescence, 48 h, control line for the selectivity index; series mostly up to 57.5 µM. The procedure, abridged:
as §2

In another experiment the test system is OV90. Described as above. To be noted: Gynecologic cancer cell panel viability, ATPlite luminescence, 48 h; series mostly up to 57.5 µM. The procedure, abridged:
as §2

In another experiment the test system is PA-1. The experiment is described as above. To be noted: Gynecologic cancer cell panel viability, ATPlite luminescence, 48 h; series mostly up to 57.5 µM. The procedure, abridged:
as §2

A further experiment relates to Tov-21-G. Described as above. To be noted: Gynecologic cancer cell panel viability, ATPlite luminescence, 48 h; series mostly up to 57.5 µM. In a few lines: as §2
For another experiment, the system named is Tov112D. The experiment is described as above. To be noted: Gynecologic cancer cell panel viability, ATPlite luminescence, 48 h; series mostly up to 57.5 µM. In a few lines: as §2

Structures are written as SMILES. “And” between values parts separate entries of the source, which are not always exact repeats. Equal entries are not always repeated. Values without a mark were called inactive. Records with an inconclusive call do not appear. The source made the active and inactive calls. The call rests on the fitted dose curve; in most records, active means well fitted curve in the direction sought with a large enough effect; inconclusive means small, poorly fitted or top-dose-only effect, or another doubt; inactive means no such curve, though single readings can be large; an effect the other way counts as inactive or inconclusive.

Consider five molecules from PubChem BioAssay (NCATS).

Glutathione peroxidase 1 (Homo sapiens), sequence (P07203 whole entry, looked up): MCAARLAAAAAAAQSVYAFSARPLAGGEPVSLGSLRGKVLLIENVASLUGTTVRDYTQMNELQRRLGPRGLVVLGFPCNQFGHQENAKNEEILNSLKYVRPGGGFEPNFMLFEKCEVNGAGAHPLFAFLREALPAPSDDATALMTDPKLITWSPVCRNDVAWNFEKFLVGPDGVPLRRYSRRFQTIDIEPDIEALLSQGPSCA
Phospholipid hydroperoxide glutathione peroxidase GPX4 (Homo sapiens), sequence (P36969 whole entry, looked up): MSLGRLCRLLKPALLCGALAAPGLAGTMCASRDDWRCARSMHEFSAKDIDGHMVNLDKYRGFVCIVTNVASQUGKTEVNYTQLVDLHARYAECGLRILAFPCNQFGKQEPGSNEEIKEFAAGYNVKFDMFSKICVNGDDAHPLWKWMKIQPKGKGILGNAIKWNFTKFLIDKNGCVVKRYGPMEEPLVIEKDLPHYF
Calcium and integrin-binding protein 1 (Homo sapiens), sequence (Q99828 whole entry, looked up): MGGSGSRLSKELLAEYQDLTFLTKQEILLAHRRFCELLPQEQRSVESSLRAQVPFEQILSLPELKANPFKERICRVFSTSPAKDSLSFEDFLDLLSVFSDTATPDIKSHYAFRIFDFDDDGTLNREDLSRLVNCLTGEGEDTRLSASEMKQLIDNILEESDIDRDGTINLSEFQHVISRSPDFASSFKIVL

For `Cc1sc2c(c1C)C(c1ccc(Cl)cc1)=N[C@@H](CC(N)=O)c1nnc(C)n1-2`, the Potency entry (in experiment [1]; in [2]; in [4]; in experiment [5]; in experiment [7]; with C33A) was “inactive” throughout. Also, the Potency result with CASKI and in the experiment with JEG-3 was “inactive” in each case. Besides, the Potency in experiment [3] was 64.9 nM (active) and 132 nM (active); with CRL-7250 it was 0.366 µM (active); in the experiment with HEK293 it was 0.259 µM (active). Moreover, the molecule was classed as inactive in experiment [6]. In addition, in the experiment with HaCat, the max response was -29.9%.
`COc1cc(O)c2c(c1)/C=C/C[C@@H](O)[C@@H](O)C(=O)CCC[C@H](C)OC2=O`: the Potency result (in experiment [1]; in [2]; in [4]; in experiment [5]; in experiment [7]; with C33A) was “inactive” throughout. Besides, the Potency result with CASKI, in the experiment with Es-2, in the experiment on Hek293T, in the experiment on JEG-3, in the experiment with OV90 and in the experiment with PA-1 was “inactive” each time. For the same molecule, the Potency result in the experiment with Tov-21-G and with Tov112D was “inactive” throughout. Besides, in experiment [6], the molecule was called inactive. Moreover, in the experiment on CRL-7250, the Potency is 14.3 µM (active). Also, the max response in the experiment on HEK293 is 0.301%; in the experiment on HaCat it was -18.3%; in the experiment with NIH3T3, -5.04%.
For the molecule `C[C@H]1C/C=C/[C@H]2[C@@H]3O[C@]3(C)[C@@H](C)[C@H]3[C@H](Cc4ccccc4)NC(=O)[C@]32OC(=O)O/C=C/[C@@](C)(O)C1=O`, the Potency entry (in experiment [1]; in [2]; in experiment [4]; in experiment [7]; with C33A; in the experiment on CASKI) was “inactive” throughout. Also, the Potency result with Es-2 and with OV90 was “inactive” throughout. For the same molecule, the Potency is 632 nM (active) in experiment [3]; 0.632 µM (active) in the experiment on CRL-7250; 0.399 µM (active) in the experiment with HEK293; 0.796 µM (active) with HaCat; 2.51 µM (active) in the experiment with PA-1; 3.16 µM (active) with Tov112D. In addition, the outcome in experiment [6] was “inactive [at 25.7 µM]”.
Turning to `C=C(C)[C@@H]1[C@H]2OC(=O)[C@H]1[C@]1(O)C[C@H]3O[C@]34C(=O)O[C@H]2[C@]14C`, the Potency result in [1], in [2], in experiment [3], in experiment [4], in experiment [5] and in experiment [7] was “inactive” in each case. Moreover, the Potency entry in the experiment on C33A, in the experiment with CASKI, in the experiment on Es-2, in the experiment on Hek293T, with JEG-3 and in the experiment with OV90 was “inactive” in each case. Besides, the Potency result in the experiment with PA-1, in the experiment on Tov-21-G and in the experiment on Tov112D was “inactive” throughout. The molecule was classed as inactive (in experiment [6]; in the experiment with CRL-7250; in the experiment on HEK293; in the experiment on NIH3T3).
`c1cncc(OC[C@@H]2CCN2)c1`: the Potency result in [1], in experiment [2], in [3], in experiment [4], in experiment [5] and in [7] was “inactive” in each case. Further, the Potency entry in the experiment with C33A, in the experiment with CASKI, in the experiment on Es-2, with Hek293T, in the experiment with JEG-3 and with OV90 was “inactive” in each case. The Potency result in the experiment with PA-1, in the experiment on Tov-21-G and with Tov112D was “inactive” throughout. For the same molecule, in experiment [6], the result was inactive. In addition, the max response is 0.617% in the experiment with CRL-7250, 1.76% in the experiment with HEK293, 0.624% in the experiment on HaCat and -2.03% in the experiment with NIH3T3.
